BoNT-A LC inh2: BoNT/A light chain protease inhibitors, primary screen, biochemical, flow cytometry, MLPCN library | Botulinum neurotoxin type A light chain protease (Clostridium botulinum A str. ATCC 3502) | 360,000 compounds, 0.17% hits | multiplex microsphere protease substrate cleavage | inhibition, % at 10 µM
MazEF act: activators of E. coli MazEF toxin-antitoxin RNase, primary screen, biochemical, fluorescence, uHTS. Endoribonuclease toxin MazF (Escherichia coli (strain K12)), P0AE70. FAM/BHQ RNA-DNA oligo cleavage fluorescence, 5 h. activation, % at 20 µM. 350,000 compounds, 0.32% hits. AID 504720, 2011; in the data active = activation above about 50%
Anthrax LF inh2: Bacillus anthracis LF protease inhibitors, primary screen, biochemical, multiplex microsphere, MLPCN library; 360,000 compounds, 0.12% hits; inhibition, % at 10 µM; multiplex microsphere protease cleavage assay; Lethal factor (Bacillus anthracis), P15917; AID 588501, 2011
BoNT-F LC inh: BoNT/F light chain protease inhibitors, primary screen, biochemical, flow cytometry, MLPCN library; Multiplex microsphere protease cleavage assay; 360,000 compounds, 0.22% hits; AID 588497, 2011; Botulinum neurotoxin type F light chain protease (Clostridium botulinum); inhibition, % at 10 µM; in the data active = inhibition above about 35%, passing the limit was not always enough; inconclusive = no clear call, values can overlap the other calls
Autofluor counter: counter-screen for toxin protease inhibitors: compound fluorescence; compound autofluorescence counterscreen, microsphere flow cytometry; hits give high values; fluorescence intensity (no concentration beside the values); AID 624483; 360,000 compounds, 3.1% hits; in the data active = fluorescence intensity above about 16000; inconclusive = no clear call, values can overlap the other calls
Large screens that a line does not name were inactive. The list is not random: actives were taken first. Their share in the collection is about 3.7%. Cut-off read from the data, not from the text of the source, unless noted: active = inhibition above about 30%; inconclusive = no clear call, values can overlap the other calls; inactive = below that.

O=C(CN1C(=O)CC(c2ccco2)Sc2ccccc21)Nc1ccccc1F (centres undefined)	none
CC(=O)CSc1nc(C(F)(F)F)cc(=O)n1-c1ccccc1	Autofluor counter 20676
O=c1c2ccccc2nc(SCc2cc(F)cc3c2OCOC3)n1Cc1ccco1	Autofluor counter 24180
Oc1ccc(-c2cc(-c3ccc(O)cc3)nc(-c3ccccc3)n2)cc1	MazEF act 59
Cc1ccccc1C(=O)N1CCC[C@H]1C(=O)N1CCC[C@H]1C(=O)NCc1ccccn1	none (no result: MazEF act)
COc1ccc(C(=O)OCC(=O)c2ccc3[nH]c(=O)[nH]c3c2)c(OC)c1OC	none
CN1C(=O)C(Cc2nc3ccccc3c(=O)n2-c2ccccc2)c2ccccc21 (centres undefined)	BoNT-A LC inh2 inconclusive, Autofluor counter 19805
CCc1ccc(C(=O)/C=C/c2ccc([N+](=O)[O-])o2)cc1	none
C[C@@H](O)CNC(=O)c1[nH]cnc1C(=O)N[C@H](C)c1ccccc1	none
CCc1ccc2c(c1)[C@]1(C(=O)N2)[C@@H]2C(=O)N(Cc3ccccc3)C(=O)[C@@H]2[C@@H]2CCCN21	Autofluor counter 21738
CCCCn1nnnc1NCc1cccs1	Autofluor counter 19115
Cn1c(=O)c(C(=O)NCc2ccccc2Cl)c(O)c2ccccc21	MazEF act 53.8
CCOc1ccc(NC(=O)c2ccc(F)c(S(=O)(=O)N3CCN(c4ccccn4)CC3)c2)cc1	BoNT-A LC inh2 inconclusive, Autofluor counter 16376
CCc1cccc(CC)c1NC(=S)NCc1nc2ccccc2[nH]1	none
Cc1nc2ccc(NC(=S)NC(C)C)cc2nc1C	Autofluor counter 22287
CCOc1cc(C(c2c(C)[nH][nH]c2=O)c2c(C)[nH][nH]c2=O)ccc1OCc1ccc([N+](=O)[O-])cc1	Autofluor counter 22205
CC(C)(C)S(=O)N1Cc2cc(C(=O)Nc3ccc(-c4ccccc4)cc3)nc(-c3cccc(-c4cc5ccccc5o4)c3)c2[C@@H]1CCO (some centres undefined)	none (no result: MazEF act)
Cc1ccc(C(=O)C[n+]2cccc3ccccc32)cc1	BoNT-F LC inh 53
COc1ccccc1OCC(=O)Nc1ccc(NC(=O)COc2ccccc2OC)cc1	none
Cc1cccc(OCc2nnc(SCC(=O)N(C(C)C)C(C)C)n2Cc2ccco2)c1C	Autofluor counter 16236
O=C1NCC(CN(c2ccccc2)c2ccccc2)O1 (centres undefined)	Autofluor counter 19299
CCOc1ccc(C(=O)Nc2ccc(NC(=O)c3ccco3)c(Cl)c2)cc1Br	BoNT-A LC inh2 inconclusive, Autofluor counter 22914
CSc1nnc(-c2ccc(S(=O)(=O)N3CCOCC3)cc2)n1CC1CCCO1 (centres undefined)	Autofluor counter 17507
O=S(=O)(c1ccc(-c2csc(-c3cccnc3)n2)cc1)N1CCCCC1	Autofluor counter 22447
CCCCn1c(O)c(C(CC)=Nc2ccc(C(=O)O)cc2)c(=O)[nH]c1=O	none
O=C(COc1ccccc1)Nc1nc(-c2ccc(S(=O)(=O)N3CCOCC3)cc2)cs1	none
CC(C)C1=C2OC(N)=C(C#N)C(C#N)=C2C(C)CC1 (centres undefined)	Autofluor counter 22045
COc1cc(-c2noc(-c3cccc(Cl)c3)n2)cc(OC)c1OC	Autofluor counter 22311
COc1cc2nc(SCc3ccc(F)cc3)n(Cc3cccs3)c(=N)c2cc1OC	BoNT-A LC inh2 inconclusive, Autofluor counter 20501
O=C(N1CCN(c2ccccc2)CC1)C(F)(F)C(F)(F)F	Autofluor counter 19895
O=C(CSc1nnc(-c2ccc(Br)cc2)o1)Nc1cccc2ccccc12	Autofluor counter 23146
Cn1c(=O)c2cc(S(=O)(=O)NCCC(=O)NCCc3ccc(Cl)cc3)ccc2n(C)c1=O	Autofluor counter 17176
Cc1cc(NC(=O)C(C)SCC(=O)N(C)CC(=O)Nc2ccccc2Br)no1 (centres undefined)	none
Cc1cc(=O)[nH]c(SCc2nc3ccccc3s2)n1	none
CCCn1c(SC(C)C(=O)O)nc2ccccc21 (centres undefined)	Autofluor counter 21928
O=c1cc(-c2ccccc2)c2c([nH]1)CCCC2	Autofluor counter 19679
COc1ccc(/C=N/n2cnnc2)cc1COc1ccccn1	Autofluor counter 23503
CCc1ccc(OCCCC(=O)NCc2ccco2)cc1	none
COc1cccc(C2C(C(=O)Nc3ccc(C)cc3C)=C(C)Nc3ncnn32)c1OC (centres undefined)	Autofluor counter 19983
CC(=O)Nc1cc(-c2ccc(N(C)C)cc2)cn2c(-c3ccc(F)cc3)cnc12	none (no result: MazEF act)
CCOc1ccccc1C(=O)NCC(=O)NNC(=O)c1csc(N2CCOCC2)n1	none
O=C(CSc1nnc(-c2ccccc2)o1)N1CCc2ccccc2C1	none
CC1(C)CC(=O)C2=C(C1)OC(N)=C(C#N)C2C#Cc1ccccc1 (centres undefined)	none
CC1=CC(=O)O[C@@H]1[C@@]1(C)C[C@H]2OC(=O)C[C@H]3[C@@H](C)C(=O)C(O)=C1[C@@]23CO	none
Cc1ccc2c(c1)[C@@H]1CN(C)CC[C@@H]1N2C(=O)Nc1cccc(C(F)(F)F)c1	Autofluor counter 23738
Cc1cn([C@H]2C[C@H](O)[C@@H](CCC(=O)NCC(c3ccccc3)c3ccccc3)O2)c(=O)[nH]c1=O	none (no result: MazEF act)
CCN1CCN(S(=O)(=O)c2ccc(Cl)c(C(=O)N(C)Cc3ccccc3)c2)CC1	none
CCOC(=O)c1c(CN2CCOCC2)oc2ccc(OC)cc12	BoNT-A LC inh2 inconclusive, Autofluor counter 21090
Brc1ccc(-n2c(SCc3nc4ccccc4[nH]3)nnc2-c2ccncc2)cc1	none
CCN1CCN(c2ccc(S(=O)(=O)N3CCCCC3)cc2NC(=O)c2cccc(OC(F)F)c2)CC1	none
COC(=O)C1=C[C@@H](C(=O)OC)[C@@H]2C3=C(C(=O)[C@@]2(C)NC(=O)c2ccccc2)[C@H](C)C(C(=O)OC)=C(C(=O)OC)[C@@H]3C1	none
COc1cccc(S(=O)(=O)Nc2ccc(C(=O)N3CCN(C(=O)c4ccco4)CC3)cc2)c1	Autofluor counter 18332
Cc1ccccc1NS(=O)(=O)c1cc(C(=O)N2CCc3ccccc3C2)ccc1C	BoNT-A LC inh2 inconclusive, Autofluor counter 25113
CN(C)c1ncc(C(=O)O)cn1	Autofluor counter 16816
Cc1ccc(NC(=S)NC2CCCC2)c(C)c1	BoNT-F LC inh inconclusive
Nc1cc(=O)[nH]c(SCC(=O)Nc2cccc(Cl)c2)n1	Autofluor counter 17592
CC(C)(C)NC(=O)C(c1ccco1)N(C(=O)Cn1nnc(-c2ccc(F)cc2)n1)c1cccc(F)c1 (centres undefined)	Autofluor counter 22593
Cc1cc(NC(=O)CSc2nnc(-c3cccnc3)n2C)no1	BoNT-A LC inh2 inconclusive, Autofluor counter 21792

Screens (PubChem)
